# Bioassay records: PubChem BioAssay, National Center for Advancing Translational Sciences (NCATS)
# TDP1 cell CPT: DT40-hTDP1 cell growth loss with CPT; Potency, µM (top dose mostly 46.2 µM), for the others: at the highest dose activity change, negative = growth inhibition, actives largely listed as inhibitors; 420,000 tested, 12% active; chicken DT40 Tdp1-/-;hTDP1 cells + 20 nM CPT, ATP luminescence, 48 h; AID 686979; note: potency is the fitted concentration of half-maximal effect; nearly all actives have a fitted effect of over 55% in size
#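 Cell growth measured by CellTiter-Glo luminescence after a minimum 48 h, 37 C compound exposure with 20 nM CPT in Tdp1-knockout DT40 cells stably expressing hTDP1, seeded 400/well; qHTS titration format.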
# 12-LOX inh: ALOX12 (human) lipoxygenase inhibition; P18054; purified 12hLO, xylenol orange hydroperoxide absorbance; Potency, µM (series often up to 108 µM), without a hit: top-dose activity change, negative = inhibition, hits mostly inhibitors; 580,000 tested, 1.1% active; note: potency is the fitted concentration of half-maximal effect
# Target sequence (P18054 whole entry, looked up): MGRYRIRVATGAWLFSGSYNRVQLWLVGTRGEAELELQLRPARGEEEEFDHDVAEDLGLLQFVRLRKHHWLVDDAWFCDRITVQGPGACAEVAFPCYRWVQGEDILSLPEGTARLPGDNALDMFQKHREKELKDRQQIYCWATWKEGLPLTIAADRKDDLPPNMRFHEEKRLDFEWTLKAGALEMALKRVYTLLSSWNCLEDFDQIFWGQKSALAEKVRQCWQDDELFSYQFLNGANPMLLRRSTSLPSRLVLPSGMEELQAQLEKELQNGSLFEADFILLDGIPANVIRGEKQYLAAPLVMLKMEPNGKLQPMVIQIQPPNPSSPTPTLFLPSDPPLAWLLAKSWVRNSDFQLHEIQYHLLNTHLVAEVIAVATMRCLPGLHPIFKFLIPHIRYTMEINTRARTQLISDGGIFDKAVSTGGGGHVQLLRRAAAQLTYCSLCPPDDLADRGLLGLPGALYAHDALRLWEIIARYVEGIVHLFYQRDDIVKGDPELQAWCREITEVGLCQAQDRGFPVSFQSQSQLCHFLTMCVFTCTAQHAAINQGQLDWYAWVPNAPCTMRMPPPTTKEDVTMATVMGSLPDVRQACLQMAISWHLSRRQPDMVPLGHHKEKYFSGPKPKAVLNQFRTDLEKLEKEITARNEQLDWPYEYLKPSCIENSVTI
#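 Purified human 12hLO (150 nM final) in 25 mM Hepes, 0.01% Triton X-100, pH 7.0 was preincubated 15 min at room temperature with compound. Then 40 uM arachidonic acid was added, 30 min. Hydroperoxide was read by Fe-XO absorbance ratio 573/405 nm.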
# IL-1B inflam inh: blocks inflammasome-driven IL-1 beta release; THP-1 LPS/ATP IL-1B secretion, AlphaLISA, 16 h; hits give low values; activity change, % at 57.5 µM; 360,000 tested, 4.7% active; AID 743279; in the data active = activity change below about -50%; inconclusive = mostly about -30% to -49%
#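 Secreted IL-1B measured by AlphaLISA bead assay after 16 h compound exposure of THP-1 cells; compounds (final up to 57.5 uM) added 1 h before LPS (250 ng/mL) and ATP (1.25 mM) stimulation; lower signal means less secretion.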
# HT1080-NT tox: kills 2HG-producing HT-1080-NT fibrosarcoma cells | Potency, µM (titrated, usually from 46.1 µM), for inactives: at the highest dose activity, negative = less viability, usual class: cytotoxic | 360,000 tested, 1.6% active | HT-1080-NT fibrosarcoma viability, CellTiter-Glo ATP luminescence, 48 h | AID 686970;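 note: NT is the 2HG producing partner of a matched IDH1 knockdown line; potency is the fitted concentration of half-maximal effect; 0% = DMSO-treated cells and -100% = media-only wells without cells; nearly all actives have a fitted effect of over 55% in size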
#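 Toxicity toward the 2HG-producing NT line was scored as %Activity, normalised to DMSO and no-cell wells, from CellTiter-Glo luminescence after 48 hours' treatment.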
# DT40 TDP1 no CPT: qHTS for Inhibitors of human tyrosyl-DNA phosphodiesterase 1 (TDP1): qHTS in cells in absence of CPT; DT40 Tdp1-/- hTDP1 cells, no CPT, ATP luminescence, 48 h; Potency, µM (top dose mostly 46.2 µM), for inactives: top-dose activity change, negative = growth inhibition, actives largely listed as inhibitors; 420,000 tested, 15% active; AID 686978, 2013; note: potency is the fitted concentration of half-maximal effect; nearly all actives have a fitted effect of over 55% in size
#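 Cells were dispensed at 400 per well, compounds added by pin tool, plates incubated ≥48 hr at 37 °C, then CellTiter-Glo added for 30 min at room temperature before luminescence reading. Line: DT40 Tdp1-/- complemented with hTDP1; camptothecin omitted.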
# HT1080 IDH1KD tx: HT-1080 IDH1 knockdown cell toxicity (counter line); HT-1080 IDH1 knockdown viability, ATP luminescence, 48 h; Potency, µM (doses to about 46.1 µM), inactives show at the highest dose activity, negative = toxicity, actives largely listed as cytotoxic; 360,000 tested, 2% active;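 note: potency is the fitted concentration of half-maximal effect; 0% = DMSO wells and -100% = cell-free medium wells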
#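 IDH1KD HT-1080 cells, 750/well, RPMI + 5% FBS; compound pinned after 2 h settling; 48 h, 37 °C; CellTiter-Glo luminescence; % activity normalised to DMSO and no-cell wells; curves fitted, classed by r2 and efficacy.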
# * hit, by the source's call; i = inactive; ? = inconclusive; . = no result given; [ ] = another dose, or the depositor's remark. The full list was thinned out, with hits kept by preference. Unless noted, calls come from the whole dose curve; as a rule, active = well fitted curve in the direction sought with a large enough effect; inconclusive = small, poorly fitted or top-dose-only effect, or another doubt; inactive = no such curve, though single readings can be large; an effect the other way counts as inactive or inconclusive. Unless noted, % is set by controls: 0 for no effect and ±100 for the full control effect.
SMILES,TDP1 cell CPT,12-LOX inh,IL-1B inflam inh,HT1080-NT tox,DT40 TDP1 no CPT,HT1080 IDH1KD tx
COc1ccccc1-n1cc(CN2CCCC(CO)(Cc3cccc(Cl)c3)C2)cn1 (stereo unspecified),?,-19.0%,0.0,0.0%,23.1µM*,-1.9%
CCOc1ccc(CSC2=NCCN2)cc1[N+](=O)[O-],?,-3.7%,-61.0*,-28.9%,16.4µM*,?
COc1ccccc1Cc1c(-c2ccc(C#N)cc2)nc2ccc(Br)cn12,20.6µM*,25.1µM*,-24.0,-16.0%,16.4µM*,-17.4%
CCCCN(C)CCCNC(=O)c1ccc2c(c1)NC(=O)C(N1CCOCC1)S2 (stereo unspecified),-2.2%,i,-3.5,3.9%,-2.7%,5.3%
O=c1c2c(n3nnnc3n1Cc1ccccc1)-c1ccccc1CC21CCCC1,-29.3%,2.2%,14.2,7.8%,?,6.2%
O=C(N/N=C/c1cc2c(cc1Br)OCO2)c1c[nH]c2ccccc12,?,-4.3%,?,-14.2%,20.6µM*,-10.4%
COc1ccc(C(N)c2nccc3cc(OC)c(OC)cc23)cc1OC (stereo unspecified),?,.,-83.4*,-0.3%,?,-16.3%
CC(C)C(=O)N[C@H]1C[C@@H](Cc2cc(CN3CCOCC3)on2)C1(C)C,.,2.2%[176 µM],.,.,.,.
COc1ccc(CC(=O)Nc2sc3c(c2C(=O)Nc2ccccc2)CCCCC3)cc1,-68.5%,-21.3%,.,.,?,.
COc1cc(NC(=S)NC(=O)c2c(OC)cccc2OC)ccc1NC(=O)c1cccs1,10.3µM*,?,17.4,-5.0%,9.2µM*,-1.9%
NC(=S)NN=Cc1nccc2c(C(F)(F)F)cccc12,0.517µM*,?,126.5,?,0.731µM*,?
O=C(CC1C[C@H](C(=O)N2CCCCC2)[C@@]2(CCc3ccccc3)c3[nH]c4ccccc4c3CCN2C1=O)NCc1cccc(C(F)(F)F)c1 (stereo partly specified),?,-7.6%,?,7.5%,16.4µM*,5.5%
Cc1ccc(NC(=S)NCCN(C2CCCCC2)C2CCCC2)cc1C,20.6µM*,?,-67.1*,?,?,?
CCn1c(C)nc2cc(S(N)(=O)=O)ccc21,?,0.7%,18.0,-12.7%,23.1µM*,-11.1%
O=S(=O)(c1ccccc1)c1cnc(-c2ccccc2)nc1N1CCCC1,-27.3%,-9.6%,-10.3,-1.1%,18.4µM*,-18.6%
Cc1ccc(Cl)c(NC(=O)CSc2cccc[n+]2[O-])c1Cl,-1.6%,-1.8%,-7.6,7.8%,-3.3%,5.4%
CCc1ccccc1N(C)C(=O)C1CCCN(c2ncnc3c2nc2n3CCCCC2)C1 (stereo unspecified),18.4µM*,-9.9%,.,.,4.11µM*,.
COc1ccc(Cl)cc1NC(=O)CSc1nc(=O)n(CCN(C)C)c2c1CCCC2,16.4µM*,3.6%,?,-14.1%,?,-0.6%
Cc1cc(=O)oc2ccc(OCc3ccccc3)cc12,?,7.4%,29.1,-15.4%,?,-7.2%
Cc1cc(C)cc(-n2c3nc4ccccc4nc3c3c(=O)n(Cc4ccco4)cnc32)c1,23.1µM*,?,-18.4,-0.9%,11.6µM*,1.5%
Cc1cc(Cl)ccc1NC(=S)NCc1ccccc1,?,?,-6.9,-3.5%,?,-5.4%
COc1cc(OC)nc(Oc2ccccc2C(=O)Oc2ccc(Cl)cc2)n1,?,-4.6%,3.3,-5.5%,16.4µM*,-19.1%
CN1CCN(c2ccc(S(=O)(=O)N3CCCCC3)cc2NC(=O)c2ccc(C#N)cc2)CC1,-1.8%,-9.2%,14.5,14.9%,4.0%,9.4%
CC(C)OC(=O)c1ccc(N2CCN(c3ccccc3F)CC2)nc1,?,-1.6%,19.3,-16.9%,18.4µM*,-20.2%
N#Cc1ccc(S(=O)(=O)N2CC[C@H]3C(=O)NCCCCCCN(Cc4ccncc4)[C@@H]3C2)cc1,.,48.7%,.,.,.,.
SMILES,TDP1 cell CPT,12-LOX inh,IL-1B inflam inh,HT1080-NT tox,DT40 TDP1 no CPT,HT1080 IDH1KD tx
O=C(COc1ccc(F)cc1)N1CCC2(CC1)NC(=O)N(c1ccccc1Cl)N2,.,1.41µM*,.,.,.,.
O=C1CC(c2ccccc2)c2c(n3c(nc4ccccc43)[nH]c2=O)N1 (stereo unspecified),.,-0.8%,.,.,.,.
O=C(O)C[C@@H]1CCN(C(=O)Nc2ccccc2)C[C@@H]1CCN1CCN(c2ccc(F)cc2)CC1,.,-16.9%,.,.,.,.
O=C(N/N=C/c1ccncc1)c1ccc2c(c1)OCO2,0.6%,-9.5%,-2.5,-1.4%,-20.9%,-6.1%
COc1ccc(C2c3[nH]c4ccc(OC)cc4c3CCN2C(=O)Nc2ccccc2)cc1 (stereo unspecified),23.1µM*,-12.8%,.,.,?,.
Cc1ccc(N(C)C(=O)c2cc(-c3ccco3)nc3ccccc23)cc1,.,35.5µM*,.,.,.,.
O=S(=O)(c1nccs1)N1CCN(c2nc(-c3cccs3)nc3ccccc23)CC1,?,.,.,0.9%,11.2µM*,-1.1%
O=C(Cn1cnc2ccccc2c1=O)N1CCN(Cc2ccc3c(c2)OCO3)CC1,-11.2%,71.4%,-6.9,-2.9%,-26.0%,-2.0%
CN(C)/C=C1\Oc2ccc3ccccc3c2C1=O,10.6%,5.01µM*,-5.1,1.8%,-11.8%,0.0%
Fc1ccc(-c2ccc3c(c2)C2CC3CCN2Cc2ccc3c(c2)OCO3)cc1 (stereo unspecified),?,-11.2%,14.9,-9.3%,16.4µM*,-10.9%
O=C(N/N=C/c1ccc(Cl)cc1)c1ccc2c(c1)OCO2,?,?,-5.7,?,13µM*,?
COCC(=O)NC[C@@H]1C=C(C)[C@H](Cc2nc3ccccc3n2C)C[C@H]1C(C)C,.,49.0%[176 µM],.,.,.,.
Cc1ccc(N(CC(O)CN2CCCCC2)S(=O)(=O)c2ccc3ccccc3c2)cc1 (stereo unspecified),.,-11.7%,.,.,.,.
Cc1ccc(-c2noc(-c3cccn3CC(=O)N3CCc4ccccc43)n2)cc1,.,0.8%,.,.,.,.
Cc1cc(/C=N/n2cnnc2)c(C)n1-c1ccc(OCc2ccc(Cl)cc2)cc1,4.61µM*,-11.2%,-81.6*,-18.3%,3.26µM*,?
COCC1CN(C)CC12CCN(C(=O)NC1CCCCC1)CC2 (stereo unspecified),.,50.2%,.,.,.,.
COC(=O)C1=C(C)N(CCc2ccccc2)C(=O)C1(NS(=O)(=O)c1ccc(NC(C)=O)cc1)C(F)(F)F (stereo unspecified),-22.2%,-14.2%,-0.9,10µM*,?,6.31µM*
CCC1Oc2ccc(C)cc2N(CC(=O)NCc2ccccc2OC)C1=O (stereo unspecified),-8.3%,2.7%,0.0,-1.0%,-22.8%,3.1%
CCc1nnc2n1N(C(C)=O)C(c1ccc(C(C)(C)C)cc1)=C(C(C)=O)S2,8.2µM*,4.8%,.,.,11.6µM*,.
